Test [1] is described as follows: Nuclear factor erythroid 2-related factor 2/antioxidant responsive element (Nrf2/ARE) small molecule agonists: qHTS cell viability counter screen in human keratinocytes (AID 1919968; active means well fitted curve in the direction sought with a large enough effect in the repeat runs; an effect the other way counts as inactive or inconclusive; further: nearly all actives have a fitted effect of over 55% in size). In short, it runs like this: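 Cells of the KeratinoSens line were plated at 1,500 per well and left for 5 h before compound transfer from DMSO stocks. After a 23 h incubation (37 C, 5% CO2), CellTiter-Fluor was added. Signal was taken as fluorescence intensity 1 h later.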
On the technique in general: In qHTS, concentration-response curves come from the screen itself.

A short description of test [2]: Nuclear factor erythroid 2-related factor 2/antioxidant responsive element (Nrf2/ARE) small molecule agonists: luciferase reporter gene qHTS assay in human keratinocytes (AID 1919969). Further: nearly all actives have a fitted effect of over 35% in size.
Test [3] addresses Gonadotropin-releasing hormone receptor (Homo sapiens) (UniProt P30968). Kind of test: Human gonadotropin-releasing hormone receptor (GnRHR) small molecule agonists, calcium flux assay in GnRHR-HEK293 cells (AID 1920063). Further: nearly all actives have a fitted effect of over 35% in size. In short, it runs like this:
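Compounds dissolved in DMSO are pin-transferred onto dye-loaded GnRHR-HEK293 cells, which were seeded 18 h before at 37 C/5% CO2. Calcium signal is read as fluorescence intensity at 1 s intervals for 3 min.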
In general terms: A change in cytosolic calcium serves as a functional read-out for many receptors and channels.

For test [4], the target named is KiSS-1 receptor (Homo sapiens) (UniProt Q969F8). In words: Human kisspeptin (KISS1R) small molecule agonists, calcium flux assay in KISS1R-HEK293 cells (AID 1920064; active means well fitted curve in the direction sought with a large enough effect in the repeat runs; an effect the other way counts as inactive or inconclusive). Summed up: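 Cell line: HEK293, stable human KISS1R. Dye loading 1 h at 37 C after 18 h culture. Read: kinetic fluorescence, 480/540 nm, 3 min at 1 s intervals.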
Test [5] can be described thus: p53 small molecule agonists, cell-based qHTS assay with rat liver microsomes: qHTS cell viability counter screen (AID 1963580). Further: nearly all actives have a fitted effect of over 45% in size. Summed up: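 Counter screen for cytotoxicity under metabolic activation: rat liver microsomes and NADPH, 0.5 mg/mL final each, added with compounds to p53RE-bla HCT-116 cells; 16 h at 37 C, then ATP luminescence read.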
A short description of test [6]: p53 small molecule agonists, cell-based qHTS assay: qHTS cell viability counter screen (AID 1963581). Further: nearly all actives have a fitted effect of over 45% in size. In short, it runs like this:
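ATP content measured by luminescence in HCT-116 p53RE-bla cells treated 16 h at 37 C, same wells as the reporter screen.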

Test [7] is described as follows: cAMP Responsive Elements (CRE) small molecule agonists, cell-based qHTS assay (AID 1963590). Summed up:
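HEK 293T cells stably bearing CRE-bla were plated at 2,000 cells per well and rested 18 h. Compounds, positive controls or DMSO were added for 3 h at 37 C. LiveBLAzer B/G substrate was then loaded for 2 h at room temperature.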

Test [8] in a line: cAMP Responsive Elements (CRE) small molecule antagonists, cell-based qHTS assay (AID 1963591; active means well fitted inhibition curve with a large enough effect in the signal ratio in the repeat runs, not every such curve was filed as active; the % refers to the signal ratio). In short, it runs like this:
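First, CRE-bla HEK293T cells settled 18 h at 37 C. Next, compound and 0.25 uM final NKH477 were applied for 3 h. Last, LiveBLAzer B/G substrate was loaded for 2 h at room temperature.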

The target in test [9] is Beta-2 adrenergic receptor (Homo sapiens) (UniProt P07550). In words: Adrenergic beta2 receptor (ADRB2) small molecule antagonists, cell-based qHTS assay (AID 1963592). Further: series mostly up to about 92 µM; nearly all actives have a fitted effect of over 50% in size. Summed up: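 Assay format: CHO-ADRB2 cells, 18-20hr seeding at 37C/5% CO2, then compound plus 1nM isoproterenol agonist mix for 0.5hr RT. Homogeneous time-resolved fluorescence cAMP detection after 1hr, expressed as 665/615 nm ratio.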

Test [10] has the same target. In words: Adrenergic beta2 receptor (ADRB2) small molecule agonists, cell-based qHTS assay (AID 1963593).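 Further: CHO cells stably overexpressing human ADRB2.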 In short, it runs like this: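 CHO cells stably over-expressing ADRB2 were plated overnight at 37C, then dosed with compounds plus a stimulation mix containing 100uM IBMX and 25uM Ro-20-1724 for 0.5hr at room temperature. cAMP was measured by HTRF competition, 1hr.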

In test [11] the target is D(2) dopamine receptor (Homo sapiens) (UniProt P14416). Kind of test: Dopamine D2 receptor (DRD2) small molecule agonists, cell-based qHTS assay (AID 1963594). Further: nearly all actives have a fitted effect of over 35% in size. Further: potency means the concentration at half of the fitted maximal effect. In short, it runs like this:
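HEK293 cells stably expressing DRD2 were cultured 24 h at 37 C, then given Ro20-1724 (0.1 mM final) and compounds for 10 min at room temperature. NKH477 (200nM) was then added for 30 min. cAMP was read by HTRF.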

Test [12] has the same target. In words: Dopamine D2 receptor (DRD2) small molecule antagonists, cell-based qHTS assay (AID 1963595; active means well fitted inhibition curve with a large enough effect in the signal ratio in the repeat runs, with a control signal flat; the % refers to the signal ratio). In short, it runs like this: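 Antagonism was scored as restored cAMP in HEK293-DRD2 cells. These cells were stimulated with 200 nM NKH477 and 12 nM quinpirole for 30 min at room temperature, in the presence of 0.1 mM Ro20-1724.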
Test [13] in a line: p53 small molecule agonists, cell-based qHTS assay with human liver microsomes (AID 1963577). In short, it runs like this: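 Compounds act here after metabolic activation: human liver microsomes and NADPH, both at 0.5 mg/mL final, were co-added to p53RE-bla cells. Incubation ran 16 h at 37 C, followed by LiveBLAzer detection.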
Test [14] can be described thus: p53 small molecule agonists, cell-based qHTS assay with rat liver microsomes (AID 1963578). Summed up: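 Read-out is beta-lactamase reporter fluorescence (LiveBLAzer, 2 h, room temperature, dark) in p53RE-bla cells treated 16 h at 37 C with compound, rat liver microsomes and NADPH, both 0.5 mg/mL final.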
Test [15] in a line: p53 small molecule agonists, cell-based qHTS assay with human liver microsomes: qHTS cell viability counter screen (AID 1963579). Further: nearly all actives have a fitted effect of over 45% in size. Summed up:
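Cells carrying the p53 response-element beta-lactamase reporter are treated for 16 h at 37 C with test compounds in the presence of human liver microsomes and NADPH (both 0.5 mg/mL final); ATP-based CellTiter-Glo luminescence then reports viability.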

Test [16] can be described thus: p53 small molecule agonists, cell-based qHTS assay (AID 1963582; active means well fitted activation curve with a large enough effect in the signal ratio in the repeat runs, not every such curve was filed as active; the % refers to the signal ratio). Summed up: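 16 h compound exposure (37 C) of p53 response element–bla cells, preceded by 5 h recovery at 37 C/5% CO2; read-out via LiveBLAzer B/G FRET substrate, 2 h RT, fluorescence intensity.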
The target of test [17] is 5-hydroxytryptamine receptor 2A (Homo sapiens) (UniProt P28223). Kind of test: 5-hydroxytryptamine receptor 2A (HTR2A) small molecule antagonists, cell-based qHTS assay (AID 1963586). Further: nearly all actives have a fitted effect of over 45% in size. Summed up:
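CHO cells stably expressing human HTR2A were plated for 18 h at 37 C, then loaded with calcium dye for 1 h. Compounds were preincubated 5 min at room temperature before DOI (4 nM solution) was added. Kinetic fluorescence was read for 3 min.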

For test [18] the target is unchanged. Kind of test: 5-hydroxytryptamine receptor 2A (HTR2A) small molecule agonists, cell-based qHTS assay (AID 1963587). Further: nearly all actives have a fitted effect of over 30% in size. Summed up: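 HTR2A-CHO cells, plated 18 h at 37 C/5% CO2, dye-loaded 1 h at 37 C; compounds in DMSO added by pin tool (agonist mode). Intracellular calcium flux read as kinetic fluorescence on FDSS over 2 min at 1 s intervals.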
For test [19], the target named is Muscarinic acetylcholine receptor M1 (Homo sapiens) (UniProt P11229). In words: Cholinergic receptor muscarinic 1 (CHRM1) small molecule antagonists, cell-based qHTS assay (AID 1963588). Further: nearly all actives have a fitted effect of over 40% in size. Summed up:
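Compounds were tested at 15 concentrations in three independent runs. Dye-loaded CHRM1-CHO cells were exposed 5 min at room temperature before stimulation by acetylcholine added at 50nM. Intracellular calcium was read kinetically on FDSS for 3 min.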

For test [20] the target is unchanged. In words: Cholinergic receptor muscarinic 1 (CHRM1) small molecule agonists, cell-based qHTS assay (AID 1963589). Further: nearly all actives have a fitted effect of over 35% in size. In short, it runs like this: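 Homogeneous fluorescence calcium flux, agonist mode. Human M1-expressing CHO cells; compound dosed at 15 concentrations, three independent runs; signal sampled every 1 sec.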

Where “and” joins values, the source holds several entries; their conditions need not be identical. Identical values can stand only once. Records with an inconclusive call do not appear. The source holds several records for some structures; these can differ, active in one and inactive in another. Calls of active or inactive are those of the source. Unless noted, the call rests on the fitted dose curve.

Chain of 5-hydroxytryptamine receptor 2A (Homo sapiens) (P28223 whole entry, looked up): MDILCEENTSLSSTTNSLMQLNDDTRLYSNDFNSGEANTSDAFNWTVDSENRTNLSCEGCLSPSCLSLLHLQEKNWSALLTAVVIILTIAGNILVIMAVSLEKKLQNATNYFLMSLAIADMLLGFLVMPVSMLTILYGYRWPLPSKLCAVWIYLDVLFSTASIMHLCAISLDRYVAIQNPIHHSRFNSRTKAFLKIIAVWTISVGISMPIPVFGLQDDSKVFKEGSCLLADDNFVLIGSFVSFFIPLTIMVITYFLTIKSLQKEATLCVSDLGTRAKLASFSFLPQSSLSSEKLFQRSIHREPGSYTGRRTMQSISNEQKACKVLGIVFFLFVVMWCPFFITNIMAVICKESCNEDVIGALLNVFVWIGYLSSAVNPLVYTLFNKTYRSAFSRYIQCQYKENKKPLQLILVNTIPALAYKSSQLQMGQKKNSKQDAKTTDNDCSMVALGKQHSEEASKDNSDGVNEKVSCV
Chain of KiSS-1 receptor (Homo sapiens) (Q969F8 whole entry, looked up): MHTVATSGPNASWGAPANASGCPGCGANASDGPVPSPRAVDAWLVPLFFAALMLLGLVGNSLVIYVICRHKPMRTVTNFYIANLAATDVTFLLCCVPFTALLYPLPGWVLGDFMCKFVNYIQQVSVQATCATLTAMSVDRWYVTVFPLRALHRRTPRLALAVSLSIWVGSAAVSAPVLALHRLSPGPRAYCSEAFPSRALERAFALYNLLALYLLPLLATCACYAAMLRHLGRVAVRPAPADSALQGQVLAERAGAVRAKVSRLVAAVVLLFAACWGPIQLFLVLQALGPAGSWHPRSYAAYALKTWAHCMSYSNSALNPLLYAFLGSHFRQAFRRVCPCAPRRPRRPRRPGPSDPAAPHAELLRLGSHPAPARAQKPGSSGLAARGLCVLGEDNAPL
Chain of Gonadotropin-releasing hormone receptor (Homo sapiens) (P30968 whole entry, looked up): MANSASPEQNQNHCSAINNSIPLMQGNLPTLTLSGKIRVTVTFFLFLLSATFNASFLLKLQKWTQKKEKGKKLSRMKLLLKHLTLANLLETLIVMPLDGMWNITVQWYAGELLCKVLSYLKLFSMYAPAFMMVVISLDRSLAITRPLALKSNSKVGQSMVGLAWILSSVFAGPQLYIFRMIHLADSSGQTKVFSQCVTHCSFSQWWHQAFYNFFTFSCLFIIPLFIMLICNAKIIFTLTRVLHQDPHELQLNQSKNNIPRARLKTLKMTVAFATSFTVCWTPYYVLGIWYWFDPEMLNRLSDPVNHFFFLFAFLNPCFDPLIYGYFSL
Chain of Muscarinic acetylcholine receptor M1 (Homo sapiens) (P11229 whole entry, looked up): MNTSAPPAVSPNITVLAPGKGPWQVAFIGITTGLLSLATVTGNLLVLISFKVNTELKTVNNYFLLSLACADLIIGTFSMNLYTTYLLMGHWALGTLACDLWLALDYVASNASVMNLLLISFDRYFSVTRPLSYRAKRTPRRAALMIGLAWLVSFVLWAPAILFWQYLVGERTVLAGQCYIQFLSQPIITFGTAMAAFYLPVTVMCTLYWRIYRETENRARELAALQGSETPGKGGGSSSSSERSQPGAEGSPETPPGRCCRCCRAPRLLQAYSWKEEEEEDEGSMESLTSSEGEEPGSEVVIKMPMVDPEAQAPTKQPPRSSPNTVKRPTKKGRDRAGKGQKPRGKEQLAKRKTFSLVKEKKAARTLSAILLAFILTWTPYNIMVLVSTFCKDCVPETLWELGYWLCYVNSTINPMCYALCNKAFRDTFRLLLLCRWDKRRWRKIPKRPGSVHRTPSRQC
Chain of D(2) dopamine receptor (Homo sapiens) (P14416 whole entry, looked up): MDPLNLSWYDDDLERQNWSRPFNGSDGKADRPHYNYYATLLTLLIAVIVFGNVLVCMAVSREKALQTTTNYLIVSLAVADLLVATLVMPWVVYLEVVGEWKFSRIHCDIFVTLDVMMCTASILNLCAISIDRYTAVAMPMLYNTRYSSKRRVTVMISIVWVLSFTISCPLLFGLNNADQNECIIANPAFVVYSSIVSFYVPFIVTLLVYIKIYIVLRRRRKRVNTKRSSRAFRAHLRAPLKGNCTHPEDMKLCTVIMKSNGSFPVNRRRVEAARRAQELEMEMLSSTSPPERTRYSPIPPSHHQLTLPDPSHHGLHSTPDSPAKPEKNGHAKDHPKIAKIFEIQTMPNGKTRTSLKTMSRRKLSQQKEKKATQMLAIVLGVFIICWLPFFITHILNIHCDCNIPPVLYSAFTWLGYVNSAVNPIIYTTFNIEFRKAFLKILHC
Chain of Beta-2 adrenergic receptor (Homo sapiens) (P07550 whole entry, looked up): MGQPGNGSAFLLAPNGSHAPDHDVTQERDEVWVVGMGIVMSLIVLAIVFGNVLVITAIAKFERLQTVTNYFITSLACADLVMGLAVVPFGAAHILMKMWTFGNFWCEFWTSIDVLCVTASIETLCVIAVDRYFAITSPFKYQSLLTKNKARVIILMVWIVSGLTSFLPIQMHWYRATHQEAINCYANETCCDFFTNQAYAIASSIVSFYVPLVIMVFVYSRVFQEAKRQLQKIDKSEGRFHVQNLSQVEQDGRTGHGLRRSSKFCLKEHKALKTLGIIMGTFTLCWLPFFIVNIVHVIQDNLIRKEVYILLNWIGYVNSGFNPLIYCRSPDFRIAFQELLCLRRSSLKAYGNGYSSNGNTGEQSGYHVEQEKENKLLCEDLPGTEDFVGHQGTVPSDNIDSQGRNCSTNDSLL

`CN1CCC[C@H]1c1cccnc1`: the Potency entry in [1], in [2], in [3], in test [4], in test [5] and in test [6] was “inactive” in each case. Besides, the Potency result in [7], in test [8], in [9], in test [10], in test [11] and in [12] was “inactive” each time.
Take `CC1(C)O[C@@H]2C[C@H]3[C@@H]4C[C@H](F)C5=CC(=O)CC[C@]5(C)[C@H]4[C@@H](O)C[C@]3(C)[C@]2(C(=O)CO)O1`: the Potency entry in test [1], in [2], in [3], in [4], in test [13] and in test [14] was “inactive” in each case. The Potency entry in test [15], in test [5], in [6], in test [16], in test [7] and in test [9] was “inactive” each time. The Potency entry in test [11] and in test [12] was “inactive” in each case.
As to `CCCCCCCC(=O)OC`, the Potency entry in [1], in test [2], in [3], in test [4], in test [13] and in test [14] was “inactive” in each case. Moreover, the Potency entry in [15], in [5], in test [6], in test [16], in test [17] and in test [18] was “inactive” each time. Also, the Potency result in [19], in test [20], in test [7], in test [8], in test [9] and in test [12] was “inactive” in each case. Moreover, the Potency entry in test [11] is “inactive and 61.1 µM (active)”.
On to `CCCOC(=O)c1ccccc1`, for which the Potency result in test [1], in [2], in [3], in test [4], in test [13] and in test [14] was “inactive” each time. The Potency result in test [15], in test [5], in test [6], in test [16], in test [17] and in test [18] was “inactive” in each case. The Potency entry in [19], in [20], in [7], in test [8], in [9] and in [11] was “inactive” throughout. Also, the Potency entry in [12] was “inactive”.
As to `C=C(C)C(=O)OCCOC(=O)C(=C)C`, the Potency result in test [1], in test [2], in test [3], in [4], in test [13] and in [14] was “inactive” throughout. Also, the Potency result in test [15], in test [5], in test [6], in test [16], in test [17] and in test [18] was “inactive” each time. The Potency result in [19], in test [20], in test [7], in test [8], in [9] and in test [11] was “inactive” throughout. Further, in test [12], the Potency entry was “inactive”.
For the compound `CC(CCO)CC(C)(C)C` (configuration not stated), the Potency entry in test [1], in [2], in test [3], in test [4], in test [13] and in test [14] was “inactive” throughout. Besides, the Potency result in test [15], in [5], in [6], in [16], in test [17] and in [18] was “inactive” in each case. The Potency entry in test [19], in test [20], in test [7], in test [8], in [9] and in [11] was “inactive” in each case. For the same compound, in test [12], the Potency result was “inactive”.
Consider `CC[Si](OC(C)=O)(OC(C)=O)OC(C)=O`, for which the Potency result in test [1], in test [2], in test [3], in [4], in test [13] and in test [14] was “inactive” each time. The Potency result in [15], in test [5], in [6], in [16], in [17] and in [18] was “inactive” each time. For the same compound, the Potency result in test [19], in test [20], in test [7], in test [8], in test [9] and in test [10] was “inactive” throughout. Further, the Potency entry in test [11] and in test [12] was “inactive” in each case.
As for `Clc1ccc(Sc2cc(Cl)c(Cl)cc2Cl)cc1`, the Potency entry in test [1], in test [2], in [3], in [4], in test [13] and in test [14] was “inactive” in each case. Moreover, the Potency entry in [15], in test [5], in [6], in test [16], in [17] and in test [18] was “inactive” each time. Moreover, the Potency result in [19], in test [20], in test [7], in test [8], in [9] and in test [10] was “inactive” each time. For the same compound, the Potency entry in test [11] and in test [12] was “inactive” in each case.

Values taken from PubChem BioAssay (Tox21).
